# Assay results taken from PubChem BioAssay (NCATS).
# Records with an inconclusive call do not appear. Active and inactive are the calls of the source. The call rests on the fitted dose curve; in most records, active means well fitted cell-killing curve with a large enough effect; inconclusive means small, poorly fitted or top-dose-only effect, or effect the other way; inactive means no such curve, though single readings can be large or run the other way.
# Experiment: Quantitative High-Throughput drug screen in 47 multiple myeloma cell lines against the NCATS MIPE library collection: JJN3_DSMZ cell viability assay (AID 1918966; further: nearly all actives have a fitted effect of over 50% in size)
# Conditions: JJN3 myeloma cells viability, CellTiter-Glo ATP, 48 h; series mostly up to 45.8 µM
# Description: PI: Beverly A. Mock Ph.D.
# Laboratory of Cancer Biology and Genetics,
# Center for Cancer Research, National Cancer Institute,
# National Institute of Health, Bethesda, Maryland
# Drug resistance and disease progression are common in multiple myeloma (MM) patients, underscoring the need for new therapeutic combinations. […] We hypothesized that effective combinations would reduce MYC expression and enhance p16 activity. […] These preclinical data identify potentially useful drug combinations for evaluation in drug-resistant MM and reveal potential mechanisms of combined drug sensitivity.
# Described herein is the primary MIPE qHTS used to cherrypick compounds. Validated compounds were then further tested for potential synergistic activiy.
# [1] Peat TJ, Gaikwad SM, Dubois W, Gyabaah-Kessie N, Zhang S, Gorjifard S, Phyo Z, Andres M, Hughitt VK, Simpson RM, Miller MA, Girvin AT, Taylor A, Williams D, D'Antonio N, Zhang Y, Rajagopalan A, Flietner E, Wilson K, Zhang X, Shinn P, Klumpp-Thomas C, McKnight C, Itkin Z, Chen L, Kazandijian D, Zhang J, Michalowski AM, Simmons JK, Keats J, Thomas CJ, Mock BA. Drug combinations identified by high-throughput screening promote cell cycle transition and upregulate Smad pathways in myeloma. Cancer Lett. 2023 Aug 1;568:216284. doi: 10.1016/j.canlet.2023.216284. Epub 2023 Jun 24. PMID: 37356470; PMCID: PMC10408729.
# SEQUENCE No. (e.g., 1, 2, 3, etc.); […] (e.g., Cells, Incubation, Reagent, etc.); VALUE and DESCRIPTION.
# 1; Cells; 5 uL; white, solid bottom 1536-well Greiner assay plate.
# 2; Compounds; 23 nL; Kalypsis pin tool (Wako USA) equipped with a 1536-well pin head to transfer to the assay plates.
# 3; Incubation; 48 hours; 37C incubation.
# 4; Reagent;5uL; CellTiter Glo (Promega).
# 5; Detector; 425V; Luminescence; Viewlux PerkinElmer.
# NOTES (numbers refer to Sequence numbers above)
# 1. The cell-based screening methods employed in this study were like those previously published. Briefly, the corresponding myeloma cell lines were screened in 1,536-well plates with 500 cells, 5-uL per well for inhibition of cell viability (assessed by measuring ATP levels with CellTiterGlo).
# 2. NCATS MIPE 4.0 library of approved and investigational drugs were added using the Kalypsis pin tool. Wells treated with DMSO only for 100% viability and media only wells for 0% viability were used as controls.
# 3. The assay plates were covered and incubated for 48 hours in a 37C, 5% CO2 incubator with controlled humidity.
# 4. After 48 hours, CellTilter-GloTM luminescent substrate mix (Promega) reagent was added to the assay plate and plates we incubated for 5 min at room temperature.
# 5. Signal was measured as median relative luminescence units on a ViewLux (PerkinElmer) multiplate reader.
# [1] Heske CM, Davis MI, Baumgart JT, Wilson K, Gormally MV, Chen L, Zhang X, Ceribelli M, Duveau DY, Guha R, Ferrer M, Arnaldez FI, Ji J, Tran HL, Zhang Y, Mendoza A, Helman LJ, Thomas CJ. Matrix Screen Identifies Synergistic Combination of PARP Inhibitors and Nicotinamide Phosphoribosyltransferase (NAMPT) Inhibitors in Ewing Sarcoma. Clin Cancer Res. 2017 Dec 1;23(23):7301-7311. doi: 10.1158/1078-0432.CCR-17-1121. Epub 2017 Sep 12. PMID: 28899971; PMCID: PMC6636827.
# Potency means the concentration at half of the fitted maximal effect.
row,Compound,Potency
1,Nc1cccc2c1CN(C1CCC(=O)NC1=O)C2=O (stereo not given),1.71 µM (active)
2,O=C(NCCO[N+](=O)[O-])c1cccnc1,inactive
3,COc1cc(Nc2c(C#N)cnc3cc(OCCCN4CCN(C)CC4)c(OC)cc23)c(Cl)cc1Cl,18.7 µM (active)
4,N[C@@H](Cc1cc(I)c(Oc2cc(I)c(O)c(I)c2)c(I)c1)C(=O)O,inactive
5,CC(C)[N+]1(C)[C@@H]2CC[C@H]1CC(OC(=O)C(CO)c1ccccc1)C2 (stereo not given in full),inactive
6,Nc1ccc(S(N)(=O)=O)cc1,inactive
7,C=C(c1ccc(C(=O)O)cc1)c1cc2c(cc1C)C(C)(C)CCC2(C)C,inactive
8,NCCCCNCCCN,2.96 µM (active)
9,Cc1c(OCC(F)(F)F)ccnc1CS(=O)c1nc2ccccc2[nH]1 (stereo not given),2.64 µM (active)
10,CCCOc1ccc2nc(NC(=O)OC)[nH]c2c1,5.26 µM (active)
11,Cc1ccc(Nc2nccc(N(C)c3ccc4c(C)n(C)nc4c3)n2)cc1S(N)(=O)=O,20.9 µM (active)
12,CC(C)c1ccc2c(c1)c(SC(C)(C)C)c(CC(C)(C)C(=O)O)n2Cc1ccc(Cl)cc1,18.7 µM (active)
13,CCCCC(CC)COC(=O)C(C#N)=C(c1ccccc1)c1ccccc1 (stereo not given),inactive
14,O=C(NCC1CCCCN1)c1cc(OCC(F)(F)F)ccc1OCC(F)(F)F (stereo not given),inactive
15,CNC[C@H](O)c1ccc(O)c(O)c1,13.6 µM (active)
16,Clc1ccc(C(Cn2ccnc2)OCc2c(Cl)cccc2Cl)c(Cl)c1 (stereo not given),23.5 µM (active)
17,CC(C)c1ccc2oc3nc(N)c(C(=O)O)cc3c(=O)c2c1,inactive
18,COc1cc2nc(N3CCN(C(=O)C4CCCO4)CC3)nc(N)c2cc1OC (stereo not given),inactive
19,CC[C@]1(O)C[C@H]2CN(CCc3c([nH]c4ccccc34)[C@@](C(=O)OC)(c3cc4c(cc3OC)N(C=O)[C@H]3[C@@](O)(C(=O)OC)[C@H](OC(C)=O)[C@]5(CC)C=CCN6CC[C@]43[C@@H]65)C2)C1,0.0935 µM (active)
20,Cc1cc2cc3c(C)cc(=O)oc3c(C)c2o1,5.26 µM (active)

row,Compound,Potency
1,CN(C)c1ccc2nc3ccc(=[N+](C)C)cc-3sc2c1,0.662 µM (active)
2,O=Nc1c(-c2c(O)[nH]c3cc(Br)ccc23)[nH]c2ccccc12,18.7 µM (active)
3,CCC1=C(C)CN(C(=O)NCCc2ccc(S(=O)(=O)NC(=O)NC3CCC(C)CC3)cc2)C1=O (stereo not given),inactive
4,O=c1c(O)c(-c2cc(O)c(O)c(O)c2)oc2cc(O)cc(O)c12,20.9 µM (active)
5,CN(C)C(=O)[C@H](O)[C@H](Cc1ccccc1)NC(=O)c1cc2cc(Cl)ccc2[nH]1,1.66 µM (active)
6,Cc1c(C(=O)NN2CCCCC2)nn(-c2ccc(Cl)cc2Cl)c1-c1ccc(Cl)cc1,20.9 µM (active)
7,CCCS(=O)c1ccc2nc(NC(=O)OC)[nH]c2c1 (stereo not given),11.8 µM (active)
8,CCCCCCCCCCCCCCCCCCCCCCO,inactive
9,CCOC(=O)C1=C(O)C(=O)N(Cc2ccccc2)C1,9.35 µM (active)
10,CCCCc1ccc2nc(NC(=O)OC)[nH]c2c1,4.69 µM (active)
11,CC(C)C[C@H](NC(=O)[C@H](Cc1ccccc1)NC(=O)c1cnccn1)B(O)O,0.0166 µM (active)
12,CCN(CCO)CCCC(C)Nc1ccnc2cc(Cl)ccc12 (stereo not given),inactive
13,O=C(NOCC1CC1)c1ccc(F)c(F)c1Nc1ccc(I)cc1Cl,20.9 µM (active)
14,Cc1ccc(S(=O)(=O)NC(=O)NN2CC3CCCC3C2)cc1 (stereo not given),23.5 µM (active)
15,CCN(CC)C(=S)SSC(=S)N(CC)CC,0.0166 µM (active)
16,O=c1ccc2ccc(O)c(O)c2o1,16.6 µM (active)
17,Nc1nc(N)c(N=O)c(OCC2CCCCC2)n1,16.6 µM (active)
18,Clc1ccc(C(Cn2ccnc2)OCc2ccsc2Cl)c(Cl)c1 (stereo not given),inactive
19,CC(C)(S)[C@@H](N)C(=O)O,inactive
20,O=C1CCc2ccc(OCCCCN3CCN(c4cccc(Cl)c4Cl)CC3)cc2N1,18.7 µM (active)
